This is a sample that favours compounds with a hit; in the whole collection about 3.8% have one here.
Nrf2 block: Nrf2 qHTS screen for inhibitors | Potency, µM (doses to about 46 µM), without a hit: at the highest dose activity change, negative = inhibition, usual class: inhibitors | 2.1% of 360,000 active | AID 504444, 2011 | A549 ARE-Fluc reporter, luciferase luminescence, 18-24 h; note: % is set by controls: 0 for no effect and ±100 for the full control effect; nearly all actives have a fitted effect of over 60% in size
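Cells were seeded and rested 2 h, then exposed to compounds for 18-24 h. CellTiter-Fluor was read first as a viability measure. BugLite was added 15 min before the final luminescent read of ARE-luciferase activity in A549 cells.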
A549 viability: Nrf2 qHTS screen for inhibitors: counterscreen for cytotoxicity | A549 ARE-Fluc cells, CellTiter-Fluor viability, 18-24 h | Potency, µM (titrated, usually from 46 µM), without a hit: top-dose activity change, negative = cytotoxicity, most hits filed as inhibitors | 0.16% of 390,000 active | AID 504648, 2011; note: % is set by controls: 0 for no effect and ±100 for the full control effect
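Cytotoxicity counterscreen: CellTiter-Fluor fluorescence was measured in A549 ARE_Fluc cells after 18-24 h of compound exposure in a concentration series. The subsequent BugLite luminescent read reports ARE-luciferase activity.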
S2 tox: Viability Counterscreen for Primary qHTS for Inhibitors of ATXN expression; S2 cells (HEK-293 line with an ATXN2-luciferase reporter) viability, CellTiter-Fluor protease fluorescence, 24 h; Potency, µM (doses to about 56.7 µM), usual class: cytotoxic; 0.49% of 400,000 active; AID 651635, 2014; note: nearly all actives have a fitted effect of over 40% in size
TGFb SMAD3 inh: qHTS for Inhibitors of TGF-b; HepG2 CAGA-GFP TGF-b/SMAD3 reporter, GFP fluorescence, 18 h; TGF-beta stimulated, 500 pg/mL final; Potency, µM (top dose mostly 46.1 µM), for the others: at the highest dose activity, negative = inhibition, hits mostly inhibitors; 1.2% of 410,000 active; AID 588855, 2011; note: % is set by controls: 0 for no effect and ±100 for the full control effect; nearly all actives have a fitted effect of over 65% in size
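Per well, imaged GFP fluorescence of HEPG2 CAGA-GFP cells gives the signal; cells get compound, then TGF-beta (500 pg/mL final), 18 h at 37 degrees C; %Activity versus -TGF-beta and +DMSO controls.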
ATXN2 expr inh: Primary qHTS for Inhibitors of ATXN expression; 0.72% of 360,000 active; Potency, µM (series often up to 57 µM), without a hit: at the top dose activity change, negative = inhibition, usual class: inhibitors; AID 1745845, 2022; HEK-293 ATXN2-luciferase reporter, luminescence, 24 h; note: % is set by controls: 0 for no effect and ±100 for the full control effect; nearly all actives have a fitted effect of over 55% in size
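ATXN2-luciferase reporter cells (luciferase flanked by upstream and downstream ATXN2 gene portions) were treated 24 h at 37 °C with compounds at up to 57 uM. SteadyGlo luminescence gave expression; GF-AFC fluorescence gave viability.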
HepG2 tox: qHTS for Inhibitors of TGF-b: Cytotox Counterscreen | HepG2 CAGA-GFP viability, ATP luminescence, 18 h | Potency, µM (series often up to 46.1 µM), without a hit: top-dose activity change, negative = cytotoxicity, most hits filed as cytotoxic | 0.76% of 410,000 active
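HepG2 CAGA-GFP cells (1000/well, DMEM with 1% FBS) received compound, then TGF-beta at 500 pg/mL final, and were incubated 18 hours at 37 degrees C. Viability was read by CellTiter-Glo luminescence. Media-only wells were set as complete cell-killing and DMSO as no toxicity.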
* hit, by the source's call; i = inactive; ? = inconclusive; / = no result shown. Calls come from the whole dose curve; as a rule, active = well fitted curve in the direction sought with a large enough effect; inconclusive = small, poorly fitted or top-dose-only effect, or another doubt; inactive = no such curve, though single readings can be large; an effect the other way counts as inactive or inconclusive. Potency is the fitted concentration of half-maximal effect.

SMILES | Nrf2 block | A549 viability | S2 tox | TGFb SMAD3 inh | ATXN2 expr inh | HepG2 tox
COc1cc(NC(=O)CSc2ccc(-c3sc(C)nc3C)nn2)cc(OC)c1 | ? | -18.7% | / | ? | / | -25.5%
CC(C)COc1ccc(C(=O)Nc2cccc(-c3nc4ccccc4[nH]3)c2)cc1 | 23.1µM* | -18.1% | / | ? | / | -38.9%
NC(=O)CCCn1c(C(=O)c2cc(Cl)c(N)c(Cl)c2)c2ccc([N+](=O)[O-])cc2[n+]1[O-] | -11.5% | ? | 28.2µM* | 7.94µM* | ? | -54.5%
Cc1nn(Cc2ccccc2)c(C)c1C(=O)OCC(=O)c1cc(C)n(CC(F)(F)F)c1C | 16.4µM* | -8.5% | i | -11.6% | -31.1% | -1.9%
Cc1ccc(C)c(N2CCN(C(=O)Nc3ccc4c(c3)N(C)C(=O)CS4)CC2)c1 | 16.4µM* | -4.7% | ? | ? | / | -9.5%
COc1ccc(-c2cn[nH]c2-c2ccc(OCc3ccc(F)cc3)cc2O)cc1OC | 15.2% | -0.3% | ? | 14.1µM* | ? | -30.4%
Cc1ncc2c(c1CNS(=O)(=O)N(C)C)CCN(C(=O)/C=C/c1ccccc1Cl)C2 | / | / | i | / | / | /
O=C(c1ccc2c(=O)n3c(nc2c1)CCCCC3)N1CCN(c2ccccc2)CC1 | -2.8% | -4.9% | i | -23.7% | 0.6% | -15.4%
CCc1cc(-c2nc(N)ncc2-c2ccc(Br)cc2)c(O)cc1OC | -6.6% | 7.7% | i | ? | -15.4% | 22.4µM*
c1ccc(-c2nnc(-c3ccccn3)s2)nc1 | ? | 2.3% | i | -13.1% | 8.91µM* | -5.9%
N/C(=N\S(=O)(=O)c1cccs1)c1ccccc1 | / | -1.3% | i | 3.8% | -10.7% | 4.5%
CCOc1ccc(NC(=O)Cn2nnc(C(=O)NCCc3ccccc3)c2N)cc1 | -17.7% | -4.1% | ? | 0.3% | -16.1% | -22.3%
CC(OC(=O)CC1CCCC1)C(=O)Nc1ccc(S(N)(=O)=O)cc1 (centres undefined) | 3.6% | 1.7% | i | 6.2% | 8.9% | 8.3%
Cc1ccccc1OCC(=O)Nc1ccc2c(c1)C(=O)c1ccccc1C2=O | 14.6µM* | ? | i | -2.9% | 12.8% | -22.8%
COc1ccc(-c2cc(C(=O)N3CCCCCC3)no2)cc1 | 141.2% | 5.1% | i | 12.1% | 0.3% | -13.9%
C=CCn1c(C)cc(C(=O)Cn2ncc(Cl)c(Cl)c2=O)c1C | ? | ? | 35.5µM* | -1.4% | ? | -35.4%
Cc1[nH]c2ccccc2c1N=Nc1ccccc1C(=O)O | 14.6% | -17.9% | ? | 19.7% | 3.3% | -17.9%
Cc1ccc(C(c2nc3ccccc3[nH]2)n2c(-c3ccccc3)nc3ccccc32)cc1 (centres undefined) | / | / | ? | 20µM* | 8.5% | -61.1%
COc1ccc(OCCNC(=O)c2ccc3nc(C)c(N(C)C(=O)CCc4ccccc4)n3c2)cc1 | / | / | i | -3.8% | -5.1% | 3.0%
COc1ccc(CCNC(=O)c2ccc(CS(=O)Cc3ccc(C)cc3)o2)cc1OC (centres undefined) | ? | 2.3% | i | 7.6% | 1.8% | 0.2%
O=C(NCCN1CCCCC1)c1ccc(F)cc1Cl | 6.8% | 8.5% | i | 0.1% | 4.8% | -21.3%
Cc1c(C(=O)Nc2ccccn2)sc2nc3n(c(=O)c12)CCC3 | ? | 9.7% | i | -24.9% | -27.3% | -4.5%
COc1cccc(C2C(C(=O)Nc3ccccc3)=C(C)Nc3nc(-c4ccccc4)nn32)c1OC (centres undefined) | 18.4µM* | -25.1% | ? | ? | -14.9% | -16.9%
Cc1ccc(OCc2nnc(SCc3ccc(C#N)cc3)n2-c2ccc(C)cc2)cc1 | 18.4µM* | ? | i | ? | -24.3% | -32.4%
CCCN(CC(=O)Nc1ccccc1OC)C(=O)c1ccc(=O)[nH]c1 | 9.8% | 1.1% | i | 0.4% | -11.6% | -8.3%
SMILES | Nrf2 block | A549 viability | S2 tox | TGFb SMAD3 inh | ATXN2 expr inh | HepG2 tox
COC(=O)c1cc(=O)n(Cc2cccs2)c(=Nc2ccc(F)cc2)s1 | -8.6% | -12.1% | 26.7µM* | ? | 21.2µM* | -73.0%
Cc1c(/C=N/Nc2nc3ccccc3[nH]2)c2ccccc2n1C | ? | -27.9% | ? | ? | -25.1% | -32.5%
O=[N+]([O-])c1cc(O)c2ncccc2c1 | -6.6% | 0.0% | ? | 5.01µM* | 5.01µM* | 3.98µM*
Cc1cccc(OCC(=O)Nc2c(C(=O)N3CCN(c4ccccc4F)CC3)oc3ccccc23)c1 | 18.4µM* | ? | / | ? | / | -1.7%
Cn1cc(/C=C/c2cc[n+](C)cc2)c2cc(Cl)ccc21 | 10.3µM* | ? | i | 102.3% | ? | -6.3%
CCOc1cc(N2CCOCC2)c(OCC)cc1NC(=O)CN1C(=O)NC2(CCCCC2)C1=O | -1.8% | -1.3% | i | -0.6% | 2.2% | -6.6%
CC(=O)OC1CC2(C)C(C(C)=O)CCC2C2CCC3=CC(=O)CCC3(C)C12 (centres undefined) | -5.1% | 1.5% | i | 0.3% | -10.7% | -7.2%
Cc1csc(-c2nnc(Nc3ccc(Oc4ncccc4-c4ccnc(N)n4)cc3)c3ccccc23)c1 | / | / | / | / | 12.2µM* | /
COc1ccccc1-c1cc(C(F)(F)F)nc(S(C)(=O)=O)n1 | ? | -28.6% | 31.6µM* | ? | ? | -116.0%
CN(Cc1ccccc1)C(=O)c1[nH]cnc1C(=O)NCC(=O)OCc1ccccc1 | 3.0% | 0.5% | i | 29.3% | -3.7% | -6.7%
Fc1ccc2[nH]c3c(NCc4ccco4)ncnc3c2c1 | 11.6µM* | -11.0% | / | ? | / | -45.8%
N/C(=N\OC(=O)c1ccccc1F)c1cccc([N+](=O)[O-])c1 | ? | -0.4% | i | -4.9% | / | 4.3%
Cc1cc(C)c(NC2=NCC(=O)N2C2CCCCC2)c(C)c1 | -0.2% | 1.6% | i | -9.7% | -6.0% | -1.8%
CC(Sc1nc(N)cc(=O)[nH]1)C(=O)Nc1sc2c(c1C#N)CCCC2 (centres undefined) | 13µM* | -29.6% | i | ? | -37.5% | -13.8%
c1ccc(C(Cc2nc(-c3ccncc3)no2)c2ccccc2)cc1 | 8.2µM* | -14.7% | i | 0.0% | -12.6% | -24.4%
Cn1c(-c2ccccc2)cccc1=O | / | -1.5% | i | 4.9% | 5.3% | 3.5%
Cc1ccc(C)c2c1c1ccccc1n2C | 0.4% | -4.7% | i | 0.0% | 4.5% | -24.0%
